Screening data: PubChem, The Scripps Research Institute Molecular Screening Center
An excerpt weighted towards active compounds, which were near 4.1% of everything screened.
DAX1 inh-1 – DAX1 (NR0B1) inhibition, primary screen | inhibition, % at 6.8 µM | HEK293T StAR-luciferase reporter, SF-1/DAX-1 repression relief | AID 652010 | hit rate 1.1% among 370,000;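 active = inhibition above the mean over all tested compounds plus 3 SD, cut at about 3.6% in these data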;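 note: higher inhibition means more luminescence from relief of DAX-1 repression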
hgDAF-12 ag – activates the H. glycines DAF-12 receptor ligand-binding domain; hit rate 1.8% among 370,000; activation, % at 6.8 µM; HEK293 GAL4-hgDAF12 UAS-luciferase reporter, agonist luminescence; normalized to butyrate control;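 active = activation above a cutoff set at the mean of all screened compounds plus 3 SD, cut at about 10% in these data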
DAX1 inh-2 – inhibitors of human orphan nuclear receptor DAX1 (NR0B1). inhibition, % at 6.75 µM. P51843. hit rate 0.99% among 340,000. HEK293 Gal4-DAX1 luciferase reporter, luminescence;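 active = inhibition above the mean over all tested compounds plus 3 SD, cut at about 4.2% in these data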;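 note: inhibition shows as a rise in luminescence from relieved DAX1 repression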
Target sequence (P51843 207-470 limits assumed): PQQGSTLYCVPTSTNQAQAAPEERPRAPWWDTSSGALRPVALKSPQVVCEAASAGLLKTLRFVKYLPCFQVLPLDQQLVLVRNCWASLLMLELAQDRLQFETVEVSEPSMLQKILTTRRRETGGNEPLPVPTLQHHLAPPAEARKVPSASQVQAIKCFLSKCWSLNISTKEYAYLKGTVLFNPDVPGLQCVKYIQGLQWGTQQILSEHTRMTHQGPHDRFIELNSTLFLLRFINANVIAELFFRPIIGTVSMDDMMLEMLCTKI
ssDAF-12 act – activators of S. stercoralis DAF-12 nuclear receptor. hit rate 1% among 370,000. HEK293 ssDAF-12/GRIP1 lit1-tk-luc reporter, luminescence; % of 3 µM dafachronic acid response. activation, % at 6.8 µM. AID 652126;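 active = activation above the mean over all tested compounds plus 3 SD, cut at about 0.9% in these data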
hcDAF12 agonist – activators of H. contortus DAF-12 nuclear receptor. HEK293 hcDAF-12 lit1-tk-luc reporter, luminescence; 0% DMSO, 100% Δ7-dafachronic acid. activation, % at 6.8 µM. hit rate 1.4% among 370,000. AID 652067;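 active = activation above the mean of all tested compounds plus 3 SD, cut at about 5.5% in these data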
LXR ag – activates human LXR-beta, counter-screen for hcDAF-12 agonists; 3,400 tested, under 10 active; activation, % at 6.8 µM; HEK293 Gal4-LXR tk-luc reporter, luminescence, 24 h; normalized: DMSO 0%, positive control 100%; shares compounds with hcDAF12 agonist;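 active = mean percent activation of the reporter above a cutoff set as the average over tested compounds plus their standard deviation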
hcDAF12 ag – confirmation of H. contortus DAF-12 agonists; HEK293 hcDAF-12 lit1-tk-luc reporter, luminescence; % of Δ7-dafachronic acid response; hit rate 61% among 3,400; shares compounds with hcDAF12 agonist; activation, % at 6.8 µM;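 active = mean activation across triplicate tests above the threshold derived from the earlier primary screen, cut at about 5.5% in these data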
Each line names hits and unclear results; the compound was inactive in the other large screens (follow-up assays come after a bar, where shown).

O=C(CNCc1ccccc1[N+](=O)[O-])N1CCC2(CC1)OCCO2	hgDAF-12 ag 13, hcDAF12 agonist 7.0 (no result: DAX1 inh-2) | LXR ag inactive | hcDAF12 ag inactive
Cc1cc(Cl)ccc1NC(=S)N1CCN(Cc2ccccc2)CC1	none
c1ccc(N2CC3CCc4ccccc4C3=N2)cc1 (configuration not stated)	ssDAF-12 act 1.4, hcDAF12 agonist 12 | LXR ag inactive | hcDAF12 ag 12
COc1ccccc1Cc1nc(-c2ccc(Br)o2)no1	hcDAF12 agonist 8.1 | LXR ag inactive | hcDAF12 ag 8.0
O=C(Nc1ccccc1OC(F)F)c1ccccc1	none
Cc1[nH]c2ccccc2c1C(=O)c1c(N)[nH]c(C(=O)c2ccccc2)c1-c1ccc(Cl)cc1	none (no result: DAX1 inh-2)
Cc1nc(Nc2ccc(Cl)cc2)c2oc3ccccc3c2n1	none
O=c1c2ccccc2[nH]c(=S)n1CCc1ccccc1	hcDAF12 agonist 8.1 | LXR ag inactive | hcDAF12 ag 5.7
Cc1cc2nc(-c3ccccc3)c(CC3CCCCC3)n2c(C)c1Br	ssDAF-12 act 0.9, hcDAF12 agonist 6.9 (no result: DAX1 inh-2) | LXR ag inactive | hcDAF12 ag inactive
Cc1cc2oc3c(c(=O)c2cc1C)C(c1ccc(F)cc1)N(CCCN1CCOCC1)C3=O (configuration not stated)	none
CCCCC(=O)/C=C/n1c(=S)oc2ccccc21	hcDAF12 agonist 6.6 | LXR ag inactive | hcDAF12 ag inactive
Cc1cscc1NC(=O)/C=C/C(=O)O	hcDAF12 agonist 6.8 (no result: DAX1 inh-2) | LXR ag inactive | hcDAF12 ag inactive
Cc1c(/C=N\NC(=O)c2c[nH]c3ccccc23)cnn1C	ssDAF-12 act 1.7, hcDAF12 agonist 9.4 | LXR ag inactive | hcDAF12 ag inactive
CCc1ccc(/C=C/C(=O)c2ccc(N3CCOCC3)cc2)cc1	hcDAF12 agonist 6.8 | LXR ag inactive | hcDAF12 ag inactive
Cc1cccnc1NC(=O)c1ccc2c(c1)OCO2	none
COc1ccc(CC(=O)O/N=C(\N)c2ccccn2)cc1OC	none
O=[N+]([O-])c1ccc(-c2nc(Cl)c3c(n2)CCCC3)o1	none
COc1ccc(-c2ccc(SCC(=O)NC3CCCCC3)nn2)cc1	none
C(=N\Nc1ncnc2ccccc12)/c1ccccc1	hgDAF-12 ag 15.2, ssDAF-12 act 1.3, hcDAF12 agonist 8.4 | LXR ag inactive | hcDAF12 ag 8.5
Cc1nn(-c2ccccc2)c(C)c1/C=N\NC(=O)CSc1nc2ccccc2n1Cc1ccc(Cl)cc1	none (no result: DAX1 inh-2)
Cc1ccc2nc(-c3ccc(O)c(O)c3)cn2c1	hcDAF12 agonist 9.4 | LXR ag inactive | hcDAF12 ag 9.9
O=C(c1cc(-c2ccccc2Cl)on1)N1CCCC1	hgDAF-12 ag 12, hcDAF12 agonist 8.6 | LXR ag inactive | hcDAF12 ag 12
COc1cccc(/C=N/NC(=O)c2ccccc2NC(=O)c2ccco2)c1OC	none
Cn1c(=O)cc(OCCCC(=O)NCc2ccco2)c2ccccc21	none
Nc1nc(SCC(=O)O)[nH]c(=O)c1NC(=O)c1ccco1	none
Cc1ccc(-c2nc3cc(Cl)ccc3o2)cc1	ssDAF-12 act 0.9, hcDAF12 agonist 8.2 | LXR ag inactive | hcDAF12 ag 16
Cc1ccc(C(=O)Nc2ccn(Cc3ccc(F)cc3)n2)o1	hcDAF12 agonist 6.9 | LXR ag inactive | hcDAF12 ag inactive
CCCn1c(C)cc(C(=O)CN2C(=O)c3ccccc3C2=O)c1C	hgDAF-12 ag 11, ssDAF-12 act 0.9, hcDAF12 agonist 9.7 | LXR ag inactive | hcDAF12 ag 12
Cn1c(CNc2ccc(Cl)cc2)nc2ccccc21	DAX1 inh-1 4.3, hgDAF-12 ag 13, ssDAF-12 act 2.9, hcDAF12 agonist 16 | LXR ag inactive | hcDAF12 ag 11
O=C(N/N=C/c1c[nH]c2ccccc12)c1cccc([N+](=O)[O-])c1	hcDAF12 agonist 10 | LXR ag inactive | hcDAF12 ag 6.7
CN1CCN(C(=O)CNC(=O)c2cccs2)CC1	hcDAF12 agonist 7.8 | LXR ag inactive | hcDAF12 ag inactive
O=C(C[C@H]1CC[C@H]2[C@@H](COC[C@@H](O)CN2S(=O)(=O)c2ccc(F)cc2)O1)N[C@@H]1CCN(Cc2ccccc2)C1	none (no result: DAX1 inh-2)
Cn1cc(C(=O)Nc2ccccn2)c(=O)c2ccccc21	ssDAF-12 act 1.7, hcDAF12 agonist 7.0 | LXR ag inactive | hcDAF12 ag 12
CCCCCc1ccc(-c2nnc(N)s2)cc1	none
CCOC(=O)N=Nc1c(O)n(C)c2ccccc12	hcDAF12 agonist 7.3 | LXR ag inactive | hcDAF12 ag inactive
COCC(=O)N(C[C@H]1[C@H](c2ccccc2)[C@@H](CO)N1C(=O)NC(C)C)C(C)C	none (no result: DAX1 inh-2)
Cc1ccc(C(=O)NC2CCCCCCC2)c(Cl)c1	hcDAF12 agonist 6.9 | LXR ag inactive | hcDAF12 ag 8.8
O=C(CCCCl)Oc1ccc2cc(-c3ccc4ccccc4n3)c(=O)oc2c1	hcDAF12 agonist 8.4 | LXR ag inactive | hcDAF12 ag inactive
Cn1c(=O)c(-c2cccc(Cl)c2)c(O)c2ccccc21	none
Cc1nn(-c2ccccc2)c(C)c1NC(=O)COC(=O)Cc1cccc(C(F)(F)F)c1	none
N#Cc1ccc(Cl)cc1NC(=O)COC(=O)[C@H](CCC(N)=O)NC(=O)c1ccc(F)cc1	hcDAF12 agonist 9.4 | LXR ag inactive | hcDAF12 ag inactive
C[C@H](O)[C@@H]1C(=O)N2CCc3c([nH]c4c(-c5ccccc5)cccc34)[C@@H]2C[C@@H]1N(C)C(=S)NCCc1ccccc1	none (no result: DAX1 inh-2)
CC(C)NC(=O)c1ccc2c3n(nc2c1)-c1ccccc1CO3	hcDAF12 agonist 6.9 | LXR ag inactive | hcDAF12 ag 8.1
CC1CC1C(=O)Nc1nc2ccc(Cl)cc2s1 (configuration not stated)	hcDAF12 agonist 7.0 | LXR ag inactive | hcDAF12 ag 6.2
COC(=O)[C@]12C[C@H](CC(=O)N3CCN(C(=O)c4ccco4)CC3)C(=O)N(Cc3ccc4c(c3)OCO4)C1=C[C@H](COCc1ccccc1)O[C@@H]2C	none (no result: DAX1 inh-2)
COc1ccc(NC(=O)CSc2nc(C)cc(=O)[nH]2)cc1OC	none (no result: DAX1 inh-2)
c1ccc(-c2ccc(OCCCNC3CCCC3)cc2)cc1	none (no result: DAX1 inh-2)
COc1cc2cc(C(c3nnnn3C(C)(C)C)N3CCc4ccccc43)c(=O)[nH]c2cc1OC (configuration not stated)	hcDAF12 agonist 7.3 | LXR ag inactive | hcDAF12 ag inactive
Cc1ccc(CCC(=O)Nc2ccc(Br)cc2)o1	none
CCC(=O)Nc1ccc(NC(=O)c2ccccc2)nc1	DAX1 inh-1 4.1, hgDAF-12 ag 11, ssDAF-12 act 1.0, hcDAF12 agonist 7.0 | LXR ag inactive | hcDAF12 ag inactive
Cc1ccccc1Nc1nnc(SCC(=O)Nc2ccccc2[N+](=O)[O-])s1	none
O=C(CSc1nc2ccccc2o1)NN=C/C=C\c1ccccc1[N+](=O)[O-]	none (no result: DAX1 inh-2)
